Source: PubChem
Cycloheximide cs = Cycloheximide Counterscreen for Small Molecule Inhibitors of Shiga Toxin. cell reporter, cycloheximide protein synthesis inhibition counterscreen. actives 12% (n = 300,000). max response, %; in the data active means max response mostly above about 13%, no sharp cut-off; inactive means mostly below about 14%; further: read at 38.3 µM for the half of the compounds with a filed dose
Pf growth 48h = Primary qHTS for delayed death inhibitors of the malarial parasite plastid, 48 hour incubation | Potency, µM (top dose mostly 28.7 µM), hits mostly inhibitors | actives 5.9% (n = 310,000) | P. falciparum luciferase growth in erythrocytes, 48 h | AID 504832, 2011
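Growth was read as firefly luciferase luminescence after a 48 h, 37 C, 5% CO2 exposure of compounds to reporter-bearing P. falciparum cultures (0.1% parasitemia, 2% hematocrit final) in Albumax-supplemented RPMI 1640.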
Shiga inhibitor = A qHTS for Small Molecule Inhibitors of Shiga Toxin | actives 9.2% (n = 290,000) | inhibition, % at 38.7 µM | AID 2315, 2010 | Vero cells, Shiga toxin protein synthesis inhibition reporter; in the data active means inhibition mostly above about 28%, no sharp cut-off; inactive means mostly below about 43%
Pf growth 96h = Primary qHTS for delayed death inhibitors of the malarial parasite plastid, 96 hour incubation; Potency, µM (highest dose often 28.7 µM), usual class: inhibitors; actives 6.9% (n = 320,000); P. falciparum luciferase reporter growth, 96 h
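Parasite growth measured via integrated firefly luciferase reporter in P. falciparum. Infected erythrocytes at 2% hematocrit, 0.05% parasitemia final were treated 96 hours at 37 C under 5% CO2, and luminescence was read.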
SARS PLP yeast = qHTS of Yeast-based Assay for SARS-CoV PLP; Potency, µM (titrated, usually from 32.9 µM), hits mostly activators; S. cerevisiae expressing SARS-CoV PLpro, growth rescue; actives 0.19% (n = 330,000); AID 485353, 2010; calls by dose curve; further: nearly all actives have a fitted effect of over 55% in size
AMA1-RON2 inh = qHTS for Inhibitors of AMA1-RON; Towards Development of Antimalarial Drug Lead: Primary Screen | AID 720542, 2013 | AlphaScreen AMA1-biotinylated RON2 peptide binding | Plasmodium falciparum AMA1 (3D7) - RON2 peptide interaction | Potency, µM (top dose mostly 58.2 µM), most hits filed as inhibitors | actives 0.2% (n = 360,000); further: nearly all actives have a fitted effect of over 45% in size
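AMA1 (3D7) with his tag at 25 nM final met compounds first, then biotinylated RON2 peptide at 25 nM; detection used donor plus acceptor beads, 10 µg/mL apiece, read by AlphaScreen after 30 min at room temperature.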
Numbers stand for hits; n = inactive; u = inconclusive; x = no result given; + = active, no number; ! = a repeat was not active; [ ] = dose if it differs, or a comment. A selection: hits, their analogues and other compounds. The true share with any hit is near 19%. Unless noted, the call rests on the fitted dose curve; in most records, active means well fitted curve in the direction sought with a large enough effect; inconclusive means small, poorly fitted or top-dose-only effect, or another doubt; inactive means no such curve, though single readings can be large; an effect the other way counts as inactive or inconclusive.

SMILES	Cycloheximide cs	Pf growth 48h	Shiga inhibitor	Pf growth 96h	SARS PLP yeast	AMA1-RON2 inh
Cn1c([N+](=O)[O-])cnc1N1CCN(c2nncs2)C1=O	n	n	n	n	n	n
COc1cc(CNCc2cccs2)ccc1OCc1ccccc1	25.8	n	n	u	n	u
CCN1CCN(Cc2ccc(NC(=O)Nc3ccccc3)cc2)CC1	45.7	n	+	n	n	n
O=C1N(c2cccc(Cl)c2)C(c2cccnc2)N2CCCN12 (centres undefined)	n	n	n	13µM	n	n
CCOC(=O)Cc1csc(NC(=O)c2cccc(OC)c2)n1	11.9	n	n	n	n	n
Cn1c(C(=O)N2CCN(c3ccccc3)CC2)cc2cc(Cl)ccc21	n	n	n	u	n	n
Cc1cc(C)n(CCO)c(=O)n1	n	n	n	2.33µM	n	n
COc1ccc(-c2c(-c3ccsc3)oc3c2C(O)CCC3)cn1 (centres undefined)	x	x	x	x	x	n
COc1ccc(-c2csc(NC(=O)c3ccoc3C)n2)cc1	41	n	153	n	n	n
CCOC(=O)c1c(CC(C)C)csc1NC(=O)COC(=O)c1ccc(O)cc1	x	u	x	9.3µM	n	n
CCOC(=O)N1CCN(C(=O)CNC(=O)c2nn(-c3ccc(OC)cc3OC)c(=O)c3ccccc23)CC1	25	u	31	1µM	n	n
O=C(CSC1=NS(=O)(=O)c2cc(Cl)ccc2N1)c1ccc(Cl)cc1	x	n	x	n	n	n
COc1ccc(Br)cc1CNC(=O)c1ccc2c(c1)N(C)CCS2	n	u	n	u	n	n
CCCCSc1nnc2c(n1)OC(C(=O)c1ccccc1)Nc1ccccc1-2 (centres undefined)	15	x	n	n	n	x
Nc1nonc1-n1nnc(C(=O)N/N=C/c2cccc(Cl)c2)c1-c1cccs1	n	4.7µM	n	2.3µM	n	n
O=c1c2c(nc3c(-c4ccc(Cl)cc4)c[nH]n13)CCCC2	n	4.65µM	n	n	n	n
O=C(Nc1cccc(Br)c1)c1cccc(OC(=S)N2CCOCC2)c1	41.2	u	43.6	n	n	n
COc1ccc(C(=O)NCC(=O)OCC(=O)Nc2sccc2C#N)cc1OC	22.3	n	36.1	n	n	n
COc1ccc(CCNC(=O)c2ccc3c(c2)N(Cc2ccc(C)cc2)CCS3)cc1OC	n	10.4µM	n	n	n	n
CCS(=O)(=O)c1nc2ccccc2n1Cc1ccccn1	n	n	n	n	n	n
Cc1ccc(NC(=O)CCn2c(=S)oc3ccccc32)cc1F	n	n	n	n	n	n
CCc1cccc(C)c1NC(=O)c1ccc(CN2CCc3ccccc3C2)cc1	n	4.7µM	n	1.5µM	n	n
O=C1N=C(C=c2ccc(=Cc3[nH]c(=O)[nH]c3O)cc2)C(=O)N1	n	n	n	n	n	x
CC(C)C[C@H]1CNC(=S)N1C[C@H]1CCCN1C[C@H](Cc1ccccc1)N1C[C@H](CC(C)C)N(CCc2ccccc2)C1=S	x	x	x	x	x	n
O=C1/C(=N\S(=O)(=O)c2cccs2)C([n+]2ccc(CCCc3ccccc3)cc2)=C([O-])c2ccccc21	n	0.37µM	n	1µM	n	n
SMILES	Cycloheximide cs	Pf growth 48h	Shiga inhibitor	Pf growth 96h	SARS PLP yeast	AMA1-RON2 inh
CCOC(=O)Cn1c(=O)c2c(nc(Br)n2Cc2ccccc2Cl)n(C)c1=O	n	u	n	n	n	n
N#CC(C(=O)Nc1cccc(Cl)c1)=C1Nc2ccccc2N1	n	n	n	n	n	n
CCN(CC)C(=O)CSc1nc(N)c2c3c(sc2n1)CC(C)CC3 (centres undefined)	21.4	x	56.9	u	n	n
COC(=O)c1c(-c2ccncc2)csc1NC(=O)c1ccoc1C	21	n	66	x	n	n
CC(C(=O)Nc1cccc(S(=O)(=O)N2CCOCC2)c1)N1CCN(C)CC1 (centres undefined)	n	n	n	u	n	n
COc1ccc(C2CC(c3cccs3)=NN2S(=O)(=O)c2ccc(C)cc2)cc1 (centres undefined)	x	x	x	x	x	n
C/C(=N/NC(=O)c1cccs1)c1ccc(NC(=O)COc2ccc(Cl)cc2Cl)cc1	32.9	n	94.4	n	n	n
O=C(Nc1ccccc1C(=O)NC(Cc1ccccc1)C(=O)NC1CCCCC1)c1ccccc1 (centres undefined)	n	10.4µM	n	u	n	n[2.32 µM]
CCOC(=O)c1ccc(S(=O)(=O)NCC(c2ccc(N(C)C)cc2)c2c[nH]c3ccccc23)cc1 (centres undefined)	n	n	n	n	n	14µM
CC1=C(C(=O)Nc2ccccn2)C(c2ccccc2Cl)NC(=S)N1 (centres undefined)	39.7	n	100.2	u	n	n
Cc1ccccc1OCCN1CCCC1	n	n	n	n	n	n
COc1ccc(NC(=O)CCN2C(=O)C3CC=C(Cl)CC3C2=O)cc1 (centres undefined)	n	n	n	n	n	n
COc1ccc(CC(=O)n2[nH]c(=O)c3ccccc3c2=O)cc1OC	n	n	n	n	n	n
Cc1ccc(NC(=O)c2[nH]cnc2C(=O)NN)cc1	25.7	n	71.2	n	n	n
CCOC(=O)CSc1nc2nc(C)cc(C)n2n1	n	n	n	n	n	n
Cn1c(NCCN2CCCC2)nc2cc(-c3ccsc3)sc2c1=O	x	x	x	x	x	n
CCCC[N+]12CCC(CC1)C(Cc1ccccc1)C2 (centres undefined)	n	u	n	u	n	n
CN(C)CCCNC(=O)c1cc2sc3ccccc3c2s1	n	u	n	u	n	n
O=S(=O)(Cc1ccc(Cl)cc1)N1CCCC1	n	n	n	u	n	n
Cc1ccc(/C=C2/NC(=O)[C@H](C)NC2=O)cc1	14.9	x	n	n	n	n
COCCNC(=O)/C(C#N)=C/c1ccc(SC)cc1	30	n	65	n	n	n
Cc1cc[n+](C(C)C(=O)c2ccc(-c3ccccc3)cc2)cc1 (centres undefined)	n	1.2µM	n	n	n	n
COC(=O)CNc1nc(Cl)nc(NC2CCCCC2)n1	n	n	n	5.22µM	n	n
Cc1nnc(N/N=C/c2ccc(Br)cc2)n1N	10.0	n	x	15µM	n	n
COc1ccc(/C=N/NC(=O)c2nnn(-c3nonc3N)c2-c2cccc(OC)c2)cc1	n	u	n	n	n	n
CC(=O)N1CCN(c2ccc(NCc3ccc(C)s3)cc2)CC1	n	x	n	u	n	n
O=C(CSc1nc(=O)n2ccccc2n1)N1N=C(c2cccs2)CC1c1ccc(F)cc1 (centres undefined)	x	u	x	u	n	n
N#C/C(=C\c1cccs1)C(=O)NCc1ccco1	39	n	56	u	n	n
